Results filed as inconclusive are left out. The source made the active and inactive calls. The calls were made as follows: active = hit-call score of the fitted dose curve at least 0.9, where 1 is the maximum; inconclusive = response in the unintended direction; inactive = score below 0.9.

The record followed here is PubChem BioAssay (EPA / NIEHS).

This experiment can be described thus: Tanguay_ZF_120hpf_OTIC_legacy: (Legacy) Oregon State University Tanguay Lab 120 Hour Post-fertilization zebrafish Assay for Otic Vesicle Malformation (AID 2283639). How it is done:
Tanguay_ZF_120hpf_legacy is a whole embryo, multiplexed endpoint assay using zebrafish larvae exposed for 120 hours post fertilization on a 96-well plate.Tanguay_ZF_120hpf_OTIC_legacy is one of one assay component(s) measured or calculated from the Tanguay_ZF_120hpf_legacy assay. It is designed to make measurements of zebrafish development as detected with brightfield microscopy of developing zebrafish embryos.Data from the assay component Tanguay_ZF_120hpf_OTIC_legacy was analyzed into 1 assay endpoints. This assay endpoint, Tanguay_ZF_120hpf_OTIC_legacy, was analyzed in the positive analysis fitting direction relative to DMSO as the negative control and baseline of activity. Using a type of morphology reporter, gain-of-signal activity can be used to understand changes in developmentals as they relate to the whole embryo. To generalize the intended target to other relatable targets, this assay endpoint is annotated to the zebrafish development intended target family, where the subfamily is otic vesicle morphogenesis.
Zebrafish husbandry: Tropical 5D wild-type adult zebrafish were housed in at an approximate density of 1000 per 100 gallon tank at the Sinnhuber Aquatic Research Laboratory, Oregon State University, Corvallis, OR. Each tank was kept at standard laboratory conditions of 28C on a 14-h light/10-h dark photoperiod in fish water consisting of reverse osmosis water supplemented with a commercially available salt (Instant Ocean). Spawning funnels were placed into the tanks the night prior, and embryos were collected and staged. […] Ten microliters of each row of dilution plate 2 was added to 2 exposure plates. The final DMSO concentration used was 0.64% (vol/vol). Thirty-two embryos were also exposed to 5uM trimethyltin chloride (positive control). Plates were sealed to prevent evaporation and foil covered to reduce light exposure and kept in a 28C incubator. Embryos were statically exposed until 120 hpf. At 24 hpf, embryos were assessed for photomotor response using a custom photomotor response analysis tool (PRAT) and for developmental toxicity endpoints (MO24: mortality at 24 hpf, DP: developmental progression, SM: spontaneous movement, and NC: notochord distortion). At 120 hpf, locomotor activity was measured using Viewpoint Zebralab and assessed for 18 endpoints. Zebrafish acquisition and analysis program (ZAAP), a custom program designed to inventory, acquire, and manage zebrafish data, was used to collect developmental endpoints as either present or absent (i.e., binary responses were recorded). If mortality occurred for an embryo (at either 24 or 120 hpf), the non-mortality endpoints were not measured.
As to `CCCCN(CCCC)SN(C)C(=O)Oc1cccc2c1OC(C)(C)C2`, the result was inactive. Still for that read-out and setting: with `CCCCc1ccccc1` the entry was “inactive”; with `c1nc[nH]n1`, “inactive”.

As to `CCNc1nc(Cl)nc(NC(C)(C)C)n1`, the call was inactive. On the same count and under the same terms, with `c1ccc(OP(Oc2ccccc2)Oc2ccccc2)cc1` the entry was “inactive”. Same read-out and setting: with `c1ccc2c(c1)Nc1ccccc1S2` the entry was “inactive”; with `O=P1(N(CCCl)CCCl)NCCCO1` (configuration not stated), “inactive”; with `O=[N+]([O-])c1ccc(Cl)c(Cl)c1`, “inactive”. Regarding `Cc1ccc([N+](=O)[O-])cc1C`, the compound was classed as inactive. For the compound `CCC1(c2ccccc2)C(=O)N=C(O)NC1=O` (configuration not stated), the outcome was inactive. Take `OCC1CO1` (configuration not stated): the compound was classed as inactive. Still for that read-out and setting: next, `ClC1=C(Cl)C2(Cl)C3C(Cl)C(Cl)CC3C1(Cl)C2(Cl)Cl` (configuration not stated): “inactive”; `CC(Cc1ccc(OCC(=O)O)cc1)NCC(O)c1csc(C(F)(F)F)n1` (configuration not stated): “inactive”. The same measure, in the same setting: with `O=[N+]([O-])c1ccccc1` the entry was “inactive”; with `Nc1ccc(Cl)cc1`, “inactive”; with `Nc1ccc2ccccc2c1`, “inactive”. On the same count and under the same terms, next, `CN(C)C(=O)Cl`: “inactive”; `CCOP(=S)(OCC)SCSCC`: “inactive”; `ClC(Cl)(Cl)c1ccccc1`: “inactive”. As to `O=C(O)C1C(C(=O)O)C2(Cl)C(Cl)=C(Cl)C1(Cl)C2(Cl)Cl` (configuration not stated), the result was inactive. The same measure, in the same setting: next, `CCOP(=S)(Oc1ccc([N+](=O)[O-])cc1)c1ccccc1` (configuration not stated): “inactive”; `[N-]=[N+]=[N-]`: “inactive”. Still for that read-out and setting: with `CCOS(=O)(=O)OCC` the entry was “inactive”; with `O=P(Oc1ccccc1)(Oc1ccccc1)Oc1ccccc1`, “inactive”; with `O=C(O)C(Cl)Cl`, “inactive”. As for `CCN(CC)c1ccccc1`, the result was inactive.

For the compound `c1cc2c3c(cccc3c1)CC2`, the compound was called inactive. Same read-out and setting: with `CSC(C)(C)C=NO` the entry was “inactive”; with `ClC(Cl)c1ccccc1`, “inactive”.

As to `COCCOCCO`, the compound was called inactive. By AC50 is commonly meant the midpoint of the concentration-response curve, whichever way the signal moves. As to `CCC(C)(C)c1ccc(O)cc1`, the AC50 is 48.4 µM (active). For the compound `Cc1ccc(N)cc1N`, the compound was called inactive.
